In the library only some 2% were active in any assay of this set; here they are far more common.
Fam108B counter: Fam108B inhibition, counter-screen for RBBP9 inhibitors | recombinant Fam108B, FP-Rh probe fluorescence polarization | inhibition, % at 9.51 µM | actives 0.33% (n = 300,000) | AID 1947;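 active means inhibition above the screen mean inhibition plus 3 SD, computed separately per campaign, cut at about 18% in these data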;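 further: inhibitors lower polarization as less probe binds the enzyme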
LYPLA2 counter: counter-screen for PME1 inhibitors: inhibitors of human LYPLA2 | O95372 | recombinant LYPLA2, FP-Rh probe fluorescence polarization | inhibition, % at 5.9 µM | actives 0.38% (n = 320,000);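 active means inhibition above the screen-wide mean plus 3 SD, limit set per campaign, cut at about 26% in these data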;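 further: 0% = LYPLA2 with DMSO and 100% = wells lacking LYPLA2 enzyme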
PME-1 primary: PME-1 (human) inhibition; AID 2130; recombinant PME-1, FP-Rh probe fluorescence polarization; Q9Y570; inhibition, % at 5.9 µM; actives 0.53% (n = 320,000);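 active means inhibition above the campaign mean of all compounds plus 3 SD, cut at about 26% in these data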;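 further: competitive labeling of PME-1 active site by serine hydrolase directed probe; 0% = PME-1 with DMSO and 100% = wells lacking PME-1 enzyme; inhibitors block probe labeling so polarization falls and inhibition rises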
LYPLA1 counter: blocks human lysophospholipase 1, a PME1 counter-screen. O75608. recombinant LYPLA1, FP-Rh probe fluorescence polarization. inhibition, % at 5.9 µM. actives 0.16% (n = 320,000);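 active means inhibition above the mean of all tested compounds plus 3 SD, set per campaign, cut at about 14% in these data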;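 further: inhibitors block serine hydrolase probe labeling of LYPLA1 so polarization falls; 0% = enzyme with DMSO and 100% = wells lacking LYPLA1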
Target sequence (O75608 whole entry, looked up): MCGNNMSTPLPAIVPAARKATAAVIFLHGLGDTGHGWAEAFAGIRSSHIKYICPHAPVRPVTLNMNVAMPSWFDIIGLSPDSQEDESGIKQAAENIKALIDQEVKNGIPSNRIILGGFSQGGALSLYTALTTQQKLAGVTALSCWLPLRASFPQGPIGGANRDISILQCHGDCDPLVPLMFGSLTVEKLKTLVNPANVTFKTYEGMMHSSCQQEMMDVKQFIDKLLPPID
GSTO1 inh: GSTO1 inhibition, counter-screen for RBBP9 inhibitors; actives 1.1% (n = 300,000); inhibition, % at 5.96 µM; recombinant GSTO1, activity-based probe fluorescence polarization; P78417; AID 1974;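 active means inhibition above the campaign mean inhibition plus 3 SD, cut at about 35% in these data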;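 further: 0% = GSTO1-1 with DMSO and 100% = wells lacking GSTO1-1 enzyme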
Target sequence (P78417 whole entry, looked up): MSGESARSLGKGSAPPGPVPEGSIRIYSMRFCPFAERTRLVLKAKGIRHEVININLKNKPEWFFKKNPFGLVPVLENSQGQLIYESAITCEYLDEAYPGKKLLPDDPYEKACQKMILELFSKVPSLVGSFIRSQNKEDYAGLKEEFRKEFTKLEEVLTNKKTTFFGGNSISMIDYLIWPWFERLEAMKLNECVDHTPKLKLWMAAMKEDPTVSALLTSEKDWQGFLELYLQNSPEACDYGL
PREPL inh: inhibits the human prolyl oligopeptidase-like enzyme; Q4J6C6; actives 0.68% (n = 320,000); inhibition, % at 5.96 µM; recombinant PREPL, fluorescence polarization activity-based probe; in the data active means inhibition above about 43%;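 further: 0% = enzyme with DMSO and 100% = wells lacking enzyme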
LYPLA2 confirm: counter-screen for PME1 inhibitors: confirmation of human LYPLA2 inhibitors. shares compounds with LYPLA2 counter. recombinant LYPLA2, FP-Rh probe fluorescence polarization. inhibition, % at 5.9 µM. actives 72% (n = 1,100);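 active means mean inhibition across replicates above the hit cutoff set in the primary screen, cut at about 26% in these data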;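 further: blocked labeling of the enzyme by serine hydrolase FP-Rh probe lowers polarization; 0% = enzyme with DMSO and 100% = wells lacking LYPLA2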
LYPLA2 gel ABPP: blocks human acyl-protein thioesterase 2 in gel ABPP; shares compounds with LYPLA2 counter; rhLYPLA2 in mouse brain proteome, gel ABPP FP-Rh; inhibition, % at 20 µM; actives 30% (n = 150); AID 652029;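 active means inhibition of LYPLA2 enzyme probe labeling above about 50%, limit read from the data; inactive means inhibition below that limit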;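 further: loss of FP-Rh probe labeling of the LYPLA2 gel band measured as band density; 0% = DMSO only control band and 100% = blank gel background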
Numbers without * were called inactive; . = no result shown.

SMILES	Fam108B counter	LYPLA2 counter	PME-1 primary	LYPLA1 counter	GSTO1 inh	PREPL inh	LYPLA2 confirm	others
COc1ccccc1NC(=O)NCCN1CCN(c2cccc(Cl)c2)CC1	-4	43*	5	6	1	-9	32*
Cc1ccc(S(=O)(=O)/N=C(/c2ccccc2)N(C)C)c(C)c1	2	-2	-4	-2	0	8	.
O=C(O)c1cccc(N2C(=O)c3ccc(Oc4ccc(Cl)cc4)cc3C2=O)c1	-2	53*	1	-3	-2	8	68*	LYPLA2 gel ABPP=55*
Cc1cc(N2CCOCC2)nc2ccc(NC(=O)CCC(=O)N3CCN(c4cccc(C(F)(F)F)c4)CC3)cc12	4	41*	9	2	-1	35	51*	LYPLA2 gel ABPP=10
COc1ccc(C)cc1S(=O)(=O)NC(C)C(=O)Nc1ccc2c(c1)OCO2 (centres undefined)	-1	0	5	3	-3	5	.
COc1ccc(NC(=O)c2cc(F)c(F)cc2Cl)cc1Cl	-1	28*	2	3	-9	1	20
OCC1OC(Oc2cccc3ccccc23)C(O)C(O)C1O (centres undefined)	2	-2	-1	-2	5	-6	.
COc1ccc(C(C)=O)cc1COC(=O)C1CCN(C(=O)c2ccc(Cl)cc2)CC1	.	.	.	.	.	0	.
O=[N+]([O-])c1c(Nc2cccc(O)c2)cc(Cl)c2nonc12	2	47*	13	0	5	17	51*
CC(=O)c1ccc(N2CCN(C(=O)Nc3ccc(Cl)cc3)CC2)cc1	4	27*	-5	14	-4	17	18
Cc1ccc(NC(=O)CN2C(=O)S/C(=C\c3cc(C)n(-c4cccc(C(=O)O)c4)c3C)C2=O)cc1	-1	48*	-4	-5	-21	4	43*
Cc1ccc(C(=O)O)cc1-c1ccc(/C=C2\SC(=O)N(CC(=O)Nc3ccccc3)C2=O)o1	-3	27*	-7	-4	-19	3	26*
Cc1ccc(-n2nnnc2CNC(=O)c2ccc3c(c2)OCO3)cc1C	0	-6	-1	-1	1	-7	.
O=C(c1ccc(CNc2c(N3CCOCC3)c(=O)c2=O)cc1)N1CC=C(c2ccccc2)CC1	0	44*	6	6	1	40	41*
CC1(CCc2ccccc2)NC(=O)N(CC(=O)Nc2ccc3c(c2)OCCO3)C1=O (centres undefined)	5	-1	1	-2	6	8	.
COc1cccc([C@@H]2Oc3ccc(OC)cc3C(=O)[C@H]2O)c1	7	9	0	0	15	8	.
O=C(c1cccs1)c1coc2ccc(O)c(CN3CCOCC3)c12	0	3	7	3	8	42	.
O=C(c1cc(-c2ccc3c(c2)OCO3)on1)N1CCN(c2ccccc2)CC1	1	28*	5	6	11	9	16
Cc1ccc(NC(=O)C2CSC3(C)CCC(=O)N23)cc1S(=O)(=O)N1CCCCCC1 (centres undefined)	.	1	4	-3	.	15	.
O=C(CSc1nnc(-c2ccccc2Cl)o1)N1CCOCC1	1	-6	-3	2	0	-9	.
COc1cccc(N(C(=O)c2snc(C(N)=O)c2N)C(C(=O)NCC2CCCO2)c2cccs2)c1 (centres undefined)	0	-2	-5	0	-3	0	.
O=C(c1ccncc1)c1ccc(N2CCN(C3CC(=O)N(Cc4ccccc4)C3=O)CC2)cc1 (centres undefined)	1	28*	-7	6	8	-5	23
O=C(CSc1ccc(Cl)cc1)N1CCN(c2ccc([N+](=O)[O-])cc2Cl)CC1	-1	31*	-2	1	-2	-22	10
Cc1ccc2nc(/C(C#N)=C/c3ccccc3C(=O)O)[nH]c2c1	-2	-6	1	-4	-3	10	.
O=C(c1cc([N+](=O)[O-])ccc1N1CCCC1)N1CCCCC1	-3	-3	-7	0	-1	1	.
COc1ccc(CCN2C(=O)CC(NNc3ccc([N+](=O)[O-])cc3)C2=O)cc1OC (centres undefined)	-2	51*	5	1	-4	1	54*	LYPLA2 gel ABPP=17
COc1ccc(Cl)cc1C(=O)Nc1ccc(NC(C)=O)cc1	-1	2	3	-2	-9	16	.

Screening data as filed in PubChem BioAssay.
